Experimental data reported in PubChem BioAssay (Tox21).
Records with an inconclusive call do not appear. Calls of active or inactive are those of the source. Unless noted, calls follow the shape of the dose curve; as a rule, active = well fitted curve in the direction sought with a large enough effect in the repeat runs; inconclusive = weak or mixed curves; inactive = no such curve, though single readings can be large; an effect the other way counts as inactive or inconclusive.

What was measured:
[1] = qHTS assay to identify small molecule agonists of the RXR signaling pathway - cell viability counter screen (AID 1159529); also: nearly all actives have a fitted effect of over 50% in size
In short: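 Compounds dissolved in DMSO were pinned onto HEK 293T cells carrying a beta-lactamase reporter under RXR-alpha control and incubated 16 hr. Cytotoxicity was then quantified by CellTiter-Glo luminescence.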

[2] = qHTS assay to identify small molecule antagonists of the retinoid acid receptor (RAR) signaling pathway - cell viability counter screen (AID 1159551); also: nearly all actives have a fitted effect of over 35% in size
In short: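 Cells (C3RL4) are plated, incubated overnight, dosed with compound in DMSO, then given retinol at 1 uM final. After 6 h at 37 C, CellTiter-Glo is added and luminescence read following 30 min at room temperature.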

[3] = qHTS assay to identify small molecule antagonists of the retinoic acid receptor (RAR) signaling pathway (AID 1159552; also: nearly all actives have a fitted effect of over 50% in size)
In short: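 Test chemicals and DMSO controls were pin-transferred onto C3RL4 cells a day after seeding; retinol (1 uM final) followed at once. Luminescent reporter output was quantified after 6 hr of co-incubation and 30 min with detection reagent.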

[4] = qHTS assay to identify small molecule agonists of the retinoic acid receptor (RAR) signaling pathway (AID 1159553); conditions: C3RL4 RARE luciferase reporter, agonist, 6 h; activation: at 73.3 µM (top of the series)
In short: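 Seed C3RL4 reporter cells at 1,000 per well and incubate overnight at 37 C. Add compounds in DMSO, incubate 6 hr. Add luciferase reagent, wait 30 min at room temperature, read luminescence.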

[5] = qHTS assay to identify small molecule antagonists of the estrogen related receptor (ERR) signaling pathway from Tox21 library - cell viability counter screen (AID 1224834); also: nearly all actives have a fitted effect of over 30% in size
In short: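 ERR cells, 2,000/well; 6 h settle at 37 C/5% CO2; pin-tool compound transfer in DMSO; 17.5 h at 37 C; CellTiter-Fluor, 30 min; fluorescence intensity.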

[6] = molecular target: Luciferin 4-monooxygenase (Photinus pyralis) (UniProt P08659); assay: qHTS assay to identify small molecule inhibitors of firefly luciferase (AID 1224835); also: nearly all actives have a fitted effect of over 25% in size
In short: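 Quantitative HTS format; KM concentrations of both substrates. Purified P. pyralis FLuc activity quantified from luminescence images.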

[7] = qHTS assay to identify small molecule agonists of the constitutive androstane receptor (CAR) signaling pathway - cell viability counter screen (AID 1224836); also: nearly all actives have a fitted effect of over 45% in size
In short: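 23 h treatment, 37 C, 5% CO2. Cell line: HepG2 stably expressing hCAR with a CYP2B6-2.2kb construct. Co-treatment: PK11195, 0.75 uM final. Read-out: CellTiter-Fluor fluorescence intensity.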

[8] = qHTS assay to identify small molecule antagonists of the constitutive androstane receptor (CAR) signaling pathway - cell viability counter screen (AID 1224837); also: nearly all actives have a fitted effect of over 45% in size
In short: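 Viability was measured with CellTiter-Fluor in a HepG2 line carrying stably transfected hCAR and a CYP2B6-2.2kb construct. Cells were exposed for 23 hr at 37 C to 15 compound concentrations with 50 nM CITCO as agonist.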

[9] = molecular target: Nuclear receptor subfamily 1 group I member 3 (Homo sapiens) (UniProt Q14994); assay: qHTS assay to identify small molecule agonists of the constitutive androstane receptor (CAR) signaling pathway (AID 1224839); also: nearly all actives have a fitted effect of over 15% in size
In short: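 Compounds tested at 15 concentrations on HepG2 cells stably harbouring hCAR and CYP2B6-2.2kb reporter constructs, co-treated with PK11195 (0.75 uM final), 24 h at 37 C; luminescent reporter signal quantified.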

[10] = qHTS assay to identify small molecule antagonists of the estrogen related receptor signaling pathway with the pleiotropic PPARgamma coactivator (PGC) from Tox21 10K library - cell viability counter screen (AID 1224840; active = well fitted cell-killing curve with a large enough effect in the repeat runs, not every such curve was filed as active; also: nearly all actives have a fitted effect of over 40% in size)
In short: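 Multiplexed viability counter screen in the PGC/ERR cell line: cells treated with DMSO-dissolved compounds for 17.5 hours at 37 C, then viability measured as CellTiter-Fluor fluorescence.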

[11] = molecular target: Thyrotropin receptor (Homo sapiens) (UniProt P16473); assay: qHTS assay to identify small molecule agonists of the thyroid stimulating hormone receptor (TSHR) signaling pathway (AID 1224843; calls by dose curve; also: nearly all actives have a fitted effect of over 45% in size)
In short: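 Using 15 concentrations per compound in triplicate, cAMP production was monitored in TSHR-HEK293 cells after 30 min compound incubation at RT; HTRF reagents followed, with fluorescence intensity recorded after 1 h.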

[12] = qHTS assay to identify small molecule agonists of the hypoxia (HIF-1) signaling pathway - cell viability counter screen (AID 1224844; calls by dose curve; also: nearly all actives have a fitted effect of over 50% in size)
In short: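 Cytotoxicity was measured in parallel with the HRE-driven beta-lactamase readout: after 17 hrs of compound exposure at 37C, HRE-bla ME-180 cells received CellTiter-Glo and luminescence was recorded 30 min later.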

[13] = qHTS assay to identify small molecule agonists of H2AX (AID 1224845; active = well fitted activation curve with a large enough effect in the signal ratio in the repeat runs, not every such curve was filed as active; the % refers to the signal ratio)
In short: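 Wild-type CHO-K1 cells plated overnight, then exposed 3 hr at 37C to compounds at 15 concentrations (0.76% DMSO). Lysed, then HTRF anti-pH2AX(S139)-cryptate/anti-H2AX-d2 detection after 24 hr at room temperature; emissions 665 and 620 nm.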

[14] = qHTS assay to identify small molecule agonists of the hypoxia (HIF-1) signaling pathway (AID 1224846; active = well fitted activation curve with a large enough effect in the signal ratio in the repeat runs, not every such curve was filed as active; the % refers to the signal ratio)
In short: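 Compounds from the Tox21 10K library, dissolved in DMSO, are tested for induction of a hypoxia response element–controlled beta-lactamase reporter in ME-180 cells. Exposure lasts 17 hrs at 37C after a 5 hr settling period, followed by CCF4-AM FRET substrate.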

[15] = qHTS assay to identify small molecule agonists of H2AX - cell viability counter screen (AID 1224847; calls by dose curve; also: top concentration of the series differs between compounds; nearly all actives have a fitted effect of over 30% in size)
In short: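 Compounds tested at 15 concentrations were incubated 3 hr at 37C with wild-type CHO-K1 cells; cellular ATP-based luminescence (CellTiter-Glo) indicated viability.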

[16] = qHTS assay to identify small molecule agonists of the estrogen related receptor signaling pathway with the pleiotropic PPARgamma coactivator (PGC) from Tox21 10K library (AID 1224842); also: nearly all actives have a fitted effect of over 15% in size
In short: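 PGC/ERR reporter cells (NTP line) were seeded 2,000 per well, rested 6 h at 37 C/5% CO2, then pin-dosed with compounds in DMSO for 18 h at 37 C; luciferase read by One-Glo luminescence after 30 min at room temperature.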

[17] = qHTS assay to identify small molecule antagonists of the estrogen related receptor (ERR) signaling pathway from Tox21 library (AID 1224848); also: nearly all actives have a fitted effect of over 50% in size
In short: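 Tox21 10K compounds in DMSO tested for ERR pathway antagonism in NTP's ERR cell line; 18 h, 37 C exposure; ONE-Glo luminescence.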

[18] = molecular target: Nuclear receptor subfamily 1 group I member 3 (Homo sapiens) (UniProt Q14994); assay: qHTS assay to identify small molecule antagonists of the constitutive androstane receptor (CAR) signaling pathway (AID 1224838);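 also: HepG2 cells stably expressing hCAR with CYP2B6 luciferase reporter stimulated by CITCO; nearly all actives have a fitted effect of over 40% in size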
In short: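 Antagonist mode used CITCO at a final 50 nM to activate CAR in human hepatoma HepG2 cells carrying stable hCAR and a 2.2 kb CYP2B6 promoter-luciferase construct. Compounds were tested at 15 concentrations over 24 h, with luminescence as the end point.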

Measured: Potency

Nuclear receptor subfamily 1 group I member 3 (Homo sapiens), sequence (Q14994 whole entry, looked up): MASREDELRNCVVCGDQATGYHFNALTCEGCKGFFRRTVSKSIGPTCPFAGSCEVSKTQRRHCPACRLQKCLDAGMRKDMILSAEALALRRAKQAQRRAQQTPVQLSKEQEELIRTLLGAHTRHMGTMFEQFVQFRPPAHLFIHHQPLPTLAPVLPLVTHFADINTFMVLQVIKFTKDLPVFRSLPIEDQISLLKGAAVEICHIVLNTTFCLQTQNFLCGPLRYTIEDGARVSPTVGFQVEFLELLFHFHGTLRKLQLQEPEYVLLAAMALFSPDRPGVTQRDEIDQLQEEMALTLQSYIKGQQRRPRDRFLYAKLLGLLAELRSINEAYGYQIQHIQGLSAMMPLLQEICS
Luciferin 4-monooxygenase (Photinus pyralis), sequence (P08659 whole entry, looked up): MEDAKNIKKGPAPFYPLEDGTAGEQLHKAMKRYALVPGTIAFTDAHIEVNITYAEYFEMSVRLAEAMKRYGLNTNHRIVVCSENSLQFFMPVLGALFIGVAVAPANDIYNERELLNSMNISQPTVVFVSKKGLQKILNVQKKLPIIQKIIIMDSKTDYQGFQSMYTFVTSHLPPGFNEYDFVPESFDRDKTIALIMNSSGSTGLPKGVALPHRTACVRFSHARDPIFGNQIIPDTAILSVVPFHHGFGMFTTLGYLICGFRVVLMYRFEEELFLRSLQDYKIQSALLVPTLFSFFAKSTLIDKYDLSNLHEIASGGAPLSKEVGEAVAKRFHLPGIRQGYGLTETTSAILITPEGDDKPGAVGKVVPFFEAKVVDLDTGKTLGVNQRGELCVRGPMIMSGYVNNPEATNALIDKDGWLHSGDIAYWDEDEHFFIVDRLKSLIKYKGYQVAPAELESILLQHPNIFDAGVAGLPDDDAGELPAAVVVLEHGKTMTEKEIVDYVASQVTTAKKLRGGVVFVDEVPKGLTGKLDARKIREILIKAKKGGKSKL
Thyrotropin receptor (Homo sapiens), sequence (P16473 whole entry, looked up): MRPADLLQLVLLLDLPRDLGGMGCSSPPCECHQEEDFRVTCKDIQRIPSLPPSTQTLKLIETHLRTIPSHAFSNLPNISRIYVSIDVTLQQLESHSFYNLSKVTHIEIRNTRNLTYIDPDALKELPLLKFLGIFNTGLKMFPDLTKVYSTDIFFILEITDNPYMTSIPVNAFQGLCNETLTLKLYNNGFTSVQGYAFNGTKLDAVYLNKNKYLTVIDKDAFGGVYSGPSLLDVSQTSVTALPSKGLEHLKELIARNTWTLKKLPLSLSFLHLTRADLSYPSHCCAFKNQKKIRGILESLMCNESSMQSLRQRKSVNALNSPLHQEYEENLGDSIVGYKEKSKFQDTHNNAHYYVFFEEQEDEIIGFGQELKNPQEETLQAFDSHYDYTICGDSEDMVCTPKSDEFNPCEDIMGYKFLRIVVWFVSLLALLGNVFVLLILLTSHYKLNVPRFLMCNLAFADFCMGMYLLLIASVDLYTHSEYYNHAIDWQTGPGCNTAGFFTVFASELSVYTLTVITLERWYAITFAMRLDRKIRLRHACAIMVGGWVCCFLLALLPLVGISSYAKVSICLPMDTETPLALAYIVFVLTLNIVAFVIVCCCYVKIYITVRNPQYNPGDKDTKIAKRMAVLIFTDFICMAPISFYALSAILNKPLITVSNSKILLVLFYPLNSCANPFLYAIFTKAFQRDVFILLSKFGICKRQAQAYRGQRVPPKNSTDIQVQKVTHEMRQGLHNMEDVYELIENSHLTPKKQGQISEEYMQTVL

O=C(O)C(=O)Nc1cccc(-c2nn[nH]n2)c1
not listed: [16] | [17] | [18]
inactive: all other assays above

CCCCC(C)C(=O)O (stereo not given)
not listed: [2] | [9] | [18]
inactive: all other assays above

O=C(CN1CCN(Cc2ccc3c(c2)OCO3)CC1)N1c2ccccc2Sc2ccccc21
not listed: [3] | [9] | [10] | [16] | [17]
inactive: all other assays above

COC(/C=C(\C)CCC=C(C)C)OC
not listed: [2] | [9] | [16] | [17] | [18]
inactive: all other assays above

O=C(/C=C/c1ccccc1)NCCO
not listed: [6] | [10] | [16] | [17]
inactive: all other assays above

CCCCCCCCCCCCC1CO1 (stereo not given)
not listed: [11] | [16] | [17]
inactive: all other assays above

CCCCC(CC)COC(=O)c1ccccc1 (stereo not given)
not listed: [11] | [16] | [17]
inactive: all other assays above
